CYP2C19 act: human CYP2C19 activators, primary screen, biochemical, luminescence. activation factor at 5 µM. 96,000 tested, under 10 active. recombinant CYP2C19, luciferin-H EGE luminescence; hits give high values; 0 = fully inhibited enzyme, 1 = untreated enzyme. AID 1025, 2008;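 active means activation factor of at least 2 at 5 µM in the primary screen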;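 further: 0 = wells with 2.5 mM tranylcypromine and 1 = vehicle-only wells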
CYP2C19 inh: blockers of cytochrome P450 2C19 activity – biochemical, luminescence, ADME assay, primary screen; P33261; CYP2C19 Supersomes, luciferin-H EGE luminescence, 30 min; inhibition, % at 5 µM; 21% of 96,000 active; AID 778, 2007;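 active means CYP2C19 inhibition above a set limit at 5 µM in the primary screen, cut at about 50% in these data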;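 further: plate controls were negative control wells for no effect and 2.5 mM tranylcypromine positive control for full effect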
PostGolgi yeast: phenotypic screen on post-Golgi transport, primary screen | 0.9% of 98,000 active | post-Golgi transport phenotypic cell assay | inhibition, % at 10 µM;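 further: yeast cells grown in 1536-well plates; yeast grown about 18 h at 30C before absorbance read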
PostGolgi ctrl: growth inhibition of yeast control strain, primary screen, counter-screen for post-Golgi transport modulator project; efflux-deficient yeast background strain, growth absorbance A615, 16 h; AID 738, 2007; inhibition, % at 10 µM; 5% of 98,000 active
CYP2C9 act: human CYP2C9 activators, primary screen, biochemical, luminescence; AID 1024, 2008; recombinant CYP2C9, luciferin-H conversion; hits give high values; factor 1 = untreated enzyme, 0 = blocked; 1.4% of 96,000 active; Cytochrome P450 2C9 (Homo sapiens), P11712; activation factor at 5 µM;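 active means activation factor of 2 or more for CYP2C9 at a 5 µM dose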;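 further: 0 = sulfaphenazole-blocked wells and 1 = vehicle-only wells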
Target sequence (P11712 whole entry, looked up): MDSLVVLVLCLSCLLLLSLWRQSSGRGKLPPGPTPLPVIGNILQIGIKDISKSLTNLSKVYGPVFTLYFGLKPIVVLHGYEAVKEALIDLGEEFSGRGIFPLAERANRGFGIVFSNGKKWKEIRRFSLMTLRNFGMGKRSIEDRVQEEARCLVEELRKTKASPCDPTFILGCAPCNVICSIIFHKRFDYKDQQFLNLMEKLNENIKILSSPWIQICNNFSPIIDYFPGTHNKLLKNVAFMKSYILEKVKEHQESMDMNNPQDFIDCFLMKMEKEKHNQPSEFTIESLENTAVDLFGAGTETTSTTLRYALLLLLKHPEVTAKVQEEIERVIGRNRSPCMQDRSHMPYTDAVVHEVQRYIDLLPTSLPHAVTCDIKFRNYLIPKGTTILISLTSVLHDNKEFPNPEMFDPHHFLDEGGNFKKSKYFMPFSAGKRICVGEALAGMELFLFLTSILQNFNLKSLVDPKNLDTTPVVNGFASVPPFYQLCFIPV
CYP2C9 inh: blockers of cytochrome P450 2C9 activity – biochemical, luminescence, ADME assay, primary screen; P11712; CYP2C9 Supersomes, luciferin-H conversion; inhibition, % at 5 µM; 20% of 96,000 active;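 active means blocking of liver enzyme CYP2C9 beyond about 50% at 5 µM, limit read from the data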
* hit, by the source's call. The list is not random: actives were taken first. Their share in the collection is about 32%. Unless noted, no stated cut-off is given here; in the data, active means inhibition above about 30%; inactive means the rest.

Results for COC(=O)c1cccnc1NC(=S)NNC(=O)c1ccncc1 ?
CYP2C19 act: 0.2; CYP2C19 inh: 84*; PostGolgi yeast: -4; PostGolgi ctrl: -7; CYP2C9 act: 0.7; CYP2C9 inh: 25

How did COc1ccc(NS(=O)(=O)c2ccc(Oc3ncccn3)cc2)cc1 do in these assays?
CYP2C19 act: 0.2; CYP2C19 inh: 81*; PostGolgi yeast: -1; PostGolgi ctrl: 2; CYP2C9 act: 0.3; CYP2C9 inh: 69*

What do the screens show for `CC(C)NC(=O)NC(=O)CSc1nnc(COc2ccccc2F)n1C(C)C1CC2CCC1C2` (stereo not given)?
CYP2C19 act: 0.8; CYP2C19 inh: 20; PostGolgi yeast: 2; PostGolgi ctrl: 14; CYP2C9 act: 0.6; CYP2C9 inh: 42

Results for CCOC(=O)C(NCc1ccc2c(c1)OCO2)(NC(=O)CC)C(F)(F)F (stereo not given) ?
CYP2C19 act: 0; CYP2C19 inh: 97*; PostGolgi yeast: -4; PostGolgi ctrl: 7; CYP2C9 act: 0.1; CYP2C9 inh: 88*

What do the screens show for `O=C(Nc1nc(-c2ccc(Cl)s2)cs1)c1ccccc1`?
CYP2C19 act: 1.1; CYP2C19 inh: -6; PostGolgi yeast: 0; PostGolgi ctrl: 10; CYP2C9 act: 1.1; CYP2C9 inh: -7

How did Fc1ccc(CN2CCSCC2)cc1Br do in these assays?
CYP2C19 act: 0.2; CYP2C19 inh: 84*; CYP2C9 act: 0.8; CYP2C9 inh: 16

How did Cc1c(NC(=O)COC(=O)c2cc3c4ccccc4n(C)c3s2)c(=O)n(-c2ccccc2)n1C do in these assays?
CYP2C19 act: 0.6; CYP2C19 inh: 42; PostGolgi yeast: 7; PostGolgi ctrl: 2; CYP2C9 act: 1; CYP2C9 inh: -4

What do the screens show for `Cc1cccc(OCCCC(=O)Nc2ccc(N3CCCCC3)cc2)c1C`?
CYP2C19 act: 1; CYP2C19 inh: -1; PostGolgi yeast: 3; PostGolgi ctrl: -1; CYP2C9 act: 0.9; CYP2C9 inh: 8

How did CCc1nc2sc3c(c2c(=O)n1N)CCC3 do in these assays?
CYP2C19 act: 0.8; CYP2C19 inh: 22; PostGolgi yeast: 3; PostGolgi ctrl: 7; CYP2C9 act: 1; CYP2C9 inh: 4

Results for CC1(C)NC(=O)N(CC(O)COc2cccc(F)c2)C1=O (stereo not given) ?
CYP2C19 act: 0.3; CYP2C19 inh: 69*; PostGolgi yeast: 0; CYP2C9 act: 0.6; CYP2C9 inh: 45

How did O=C(CCc1ccccc1)Nc1ccccc1F do in these assays?
CYP2C19 act: 0.2; CYP2C19 inh: 76*; PostGolgi yeast: 1; PostGolgi ctrl: -6; CYP2C9 act: 0.8; CYP2C9 inh: 25

How did C=CCCCCCCCCc1nc(=S)[nH][nH]1 do in these assays?
CYP2C19 act: 0.5; CYP2C19 inh: 46; PostGolgi yeast: 9; PostGolgi ctrl: 67*; CYP2C9 act: 0.5; CYP2C9 inh: 50*

How did ONC(=Nc1ccccc1)c1ccc(Cl)cc1 do in these assays?
CYP2C19 act: 0.1; CYP2C19 inh: 90*; PostGolgi yeast: 9; PostGolgi ctrl: 17; CYP2C9 act: 0.5; CYP2C9 inh: 49

Results for Cc1ccc(S(=O)(=O)NCCn2c(C)cc3ccccc32)cc1 ?
CYP2C19 act: 0.3; CYP2C19 inh: 67*; PostGolgi yeast: 9; PostGolgi ctrl: 5; CYP2C9 act: 0.3; CYP2C9 inh: 68*

What do the screens show for `Cc1[nH]nc2c1C1(CCC3(CC1)OCCO3)C(C#N)=C(N)O2`?
CYP2C19 act: 0.9; CYP2C19 inh: 9; PostGolgi yeast: -3; PostGolgi ctrl: 1; CYP2C9 act: 0.9; CYP2C9 inh: 10

What do the screens show for `O=C(C1CCCN1S(=O)(=O)c1cccc2cccnc12)N1CCN(c2ccccc2)CC1` (stereo not given)?
CYP2C19 act: 0.8; CYP2C19 inh: 16; PostGolgi yeast: -3; PostGolgi ctrl: -7; CYP2C9 act: 0.4; CYP2C9 inh: 61*

How did COc1ccc(N=CC2=C(O)CC(C)(C)CC2=O)cc1 do in these assays?
CYP2C19 act: 0.8; CYP2C19 inh: 21; PostGolgi yeast: -10; PostGolgi ctrl: 8; CYP2C9 act: 0.7; CYP2C9 inh: 25

Screening data as filed in PubChem.
